# Shown are actives, neighbours in structure and some others; about 7.5% of the full set was active somewhere.
# Luc counter: Counterscreen for Luciferase (Kinase-Glo TM) Inhibition. Kinase-Glo luciferase, ATP luminescence, 8 min. AID 1379, 2008. 200,000 compounds, 0.28% hits. Potency, µM (highest dose often 38.3 µM), for the others: at the highest dose activity change, negative = inhibition, hits mostly inhibitors; also: % is scaled to controls: 0 for no effect and ±100 for the full control effect; nearly all actives have a fitted effect of over 60% in size
#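 Substrate mix (final 50 mM imidazole pH 7.2, 50 mM KCl, 7 mM MgCl2, 10 uM ATP, 0.01% Tween 20, 0.05% BSA) plus pin-tool compound, then Kinase-Glo detection mix; 8 min ambient, luminescence read.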
# NPC1 promoter act: qHTS Assay for NPC1 Promoter Activators. 320,000 compounds, 2.4% hits. Huh7 NPC1 promoter luciferase reporter, 24 h. Potency, µM (series often up to 9.22 µM), for inactives: at the highest dose activation, most hits filed as activators; also: % of control where 0% means no effect; nearly all actives have a fitted effect of over 60% in size
#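 Compounds in DMSO were transferred onto Huh7 NPC1-luciferase reporter cells pre-incubated 2 h; after 24 h at 37 °C, Amplite reagent was dispensed and luminescence recorded 10 min later.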
# SMN2 splice enh: qHTS Assay for Enhancers of SMN2 Splice Variant Expression. HEK293 SMN2-luciferase splicing reporter, luminescence, 30-36 h. 210,000 compounds, 2.8% hits. Potency, µM (series often up to 46.1 µM), inactives show at the top dose activity change, positive = activation, most hits filed as activators. AID 1458, 2008; also: % of control where 0% means no effect; nearly all actives have a fitted effect of over 55% in size
#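 HEK293 cells carry an SMN2 minigene-luciferase reporter in which exon 7 inclusion puts luciferase in frame. Cells were seeded at 2000 cells/well, attached for 10-12 hours, then exposed to compounds for 30-36 hours at 37C before ONE-Glo luminescence.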
# FLuc modulator: qHTS profiling assay for firefly luciferase inhibitor/activator using purifed enzyme and Km concentrations of substrates (counterscreen for miR-21 project) | Luciferin 4-monooxygenase (Photinus pyralis), P08659 | purified FLuc, Km substrates, luminescence inhibition | Potency, µM (doses to about 57.5 µM), for the others: top-dose activity change, negative = inhibition, hits mostly inhibitors | 360,000 compounds, 6.9% hits;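 also: plate controls were vehicle for no effect and reference inhibitor for full effect; nearly all actives have a fitted effect of over 55% in size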
# Target sequence (P08659 whole entry, looked up): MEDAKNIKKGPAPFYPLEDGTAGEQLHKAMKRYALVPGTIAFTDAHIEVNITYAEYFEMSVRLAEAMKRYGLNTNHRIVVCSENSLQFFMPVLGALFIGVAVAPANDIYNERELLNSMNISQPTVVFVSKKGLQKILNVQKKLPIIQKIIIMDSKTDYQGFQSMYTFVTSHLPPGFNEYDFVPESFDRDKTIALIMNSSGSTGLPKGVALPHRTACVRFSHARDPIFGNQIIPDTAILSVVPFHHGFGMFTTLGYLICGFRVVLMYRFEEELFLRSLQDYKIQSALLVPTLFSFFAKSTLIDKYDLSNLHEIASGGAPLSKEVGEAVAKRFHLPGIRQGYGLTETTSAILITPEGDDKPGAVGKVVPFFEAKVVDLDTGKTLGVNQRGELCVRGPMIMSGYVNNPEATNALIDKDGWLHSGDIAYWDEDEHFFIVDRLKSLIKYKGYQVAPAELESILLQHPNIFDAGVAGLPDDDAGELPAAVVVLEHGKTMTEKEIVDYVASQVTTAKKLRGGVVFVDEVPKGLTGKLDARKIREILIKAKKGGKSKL
#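 Purified P. pyralis luciferase (10nM final) with 10uM D-luciferin and 10uM ATP (Km levels) in 50mM Tris acetate pH 7.5, 10mM Mg acetate, 0.01% Tween-20, 0.05% BSA; qHTS 6-point titration, ~60 µM downward; luminescence read.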
# ELG1 genotox: qHTS screen for small molecules that induce genotoxicity in human embryonic kidney (HEK293T) cells expressing luciferase-tagged ELG1 | 330,000 compounds, 1.3% hits | Potency, µM (top dose mostly 46 µM), for inactives: at the top dose activity change, positive = activation, hits mostly activators | HEK293T ELG1-luciferase reporter, luminescence, 16 h; also: % of control where 0% means no effect; nearly all actives have a fitted effect of over 60% in size
#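 DMSO vehicle served as control against compound-treated ELG1-luciferase HEK293T cells; exposure lasted 16 hr at 37 °C and 5% CO2, followed by ONE-Glo luminescence detection after 30 min.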
# Rab9 prom act: qHTS Assay for Rab9 Promoter Activators | Huh7 Rab9 promoter-luciferase reporter, luminescence, 24 h | Potency, µM (titrated, usually from 9.22 µM), inactives show at the highest dose activation, negative = inhibition, actives largely listed as activators | 320,000 compounds, 2.8% hits; also: % of control where 0% means no effect; nearly all actives have a fitted effect of over 60% in size
#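 Steps: seed 1500 Huh7 Rab9-luc cells per well, rest 2 h at 37 °C; add compound in DMSO; incubate 24 h; add luciferase reagent, 10 min ambient; read luminescence.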
# Active calls of the source: *; ? = inconclusive; · = no result shown; [ ] = remark or other dose. Calls follow the shape of the dose curve; as a rule, active = well fitted curve in the direction sought with a large enough effect; inconclusive = small, poorly fitted or top-dose-only effect, or another doubt; inactive = no such curve, though single readings can be large; an effect the other way counts as inactive or inconclusive. Potency is read from the fitted curve at half-maximal effect.
SMILES,Luc counter,NPC1 promoter act,SMN2 splice enh,FLuc modulator,ELG1 genotox,Rab9 prom act
Cc1cccc(-c2nc(C)c(CCNC(=O)C(=O)Nc3cccc(Cl)c3C)s2)c1,·,·,·,-0.3%,·,·
CC(C)(C)c1ccc(OCCC(=O)OCC(=O)NC(=O)NC2CCCC2)cc1,·,-0.4%,·,?,-43.6%,16.2%
CCC(Cn1nnc2ccccc2c1=O)NC(=O)Nc1cccc(C)c1C (stereo unspecified),·,·,-1.5%,0.2%,·,·
CC(O)COc1ccc(/C(=N/O)c2ccccc2)cc1 (stereo unspecified),7.2%,0.5%,8.1%,?,0.5%,-2.4%
CCC(=O)C1CCCN(C(=O)CCc2nnc(-c3ccc(C(C)=O)s3)o2)C1 (stereo unspecified),·,?,·,10.7µM*,?,?
Cc1cc(C)cc(NC(=O)c2ccc(CSc3nnc(C)s3)cc2)c1,-3.9%,3.5%,0.5%,7.57µM*,8.3%,9.6%
Cc1ccccc1NC(=O)CSc1nc2ccccc2o1,-0.9%,?,7.2%,3.1%,4.11µM*,?
Cc1nc(SCCC(=O)O)c2cc(-c3ccccc3)sc2n1,·,-7.3%,·,0.675µM*,15.3%,-12.4%
COc1cccc(NC(=O)N2CCC(n3c(C)nc4cccnc43)CC2)c1,·,·,·,-6.9%,·,·
COc1ccc(NC(=O)CCOc2ccccc2)cc1,-0.7%,3.16µM*,?,16.9µM*,?,4.47µM*
Cc1occc1C(=O)NNC(=O)c1cccc(F)c1,2.6%,-0.1%,12.0%,-2.1%,2.6%,7.6%
CCOC(=O)c1cc(S(=O)(=O)Nc2cc(OC)ccc2OC)[nH]n1,·,·,·,-14.6%,·,·
O=C(O)c1ccccc1SCC(=O)N1CCc2ccccc21,1.2%,?,26.6%,21.3µM*,14.5%,?
COc1ccc(C2=NOC(CNC(N)=S)C2)cc1 (stereo unspecified),-9.6%,1µM*,12.6µM*,10.7µM*,12.1%,0.708µM*
CS(=O)(=O)c1ccc2sc(NC(=O)c3cc4ccccc4o3)nc2c1,·,?,·,2.69µM*,1.8%,?
COC(=O)C(C)Oc1ccc(-c2nccc(-c3ccccn3)n2)cc1 (stereo unspecified),·,13.5%,·,19µM*,1.1%,8.8%
COc1ccccc1-n1c(C)cc(/C=C2\C(=N)N3N=C(CC(=O)N4CCOCC4)SC3=NC2=O)c1C,·,4.2%,·,23.9µM*,7.0%,-1.6%
N/C(=N\OC(=O)COc1ccc(Br)cc1Cl)c1ccncc1,1.9%,3.55µM*,11.2µM*,6.75µM*,?,3.55µM*
CCc1cccc(NC(=O)CC2Oc3ccc(C)cc3NC2=O)c1 (stereo unspecified),·,·,16.5%,-3.2%,·,·
Oc1ccc(C=Nc2ccc(N3CCOCC3)cc2)c(O)c1,-7.8%,11.1%,3.8%,16.9µM*,-0.9%,-3.7%
CCN(CC(=O)NCc1cccs1)C(=O)CCCOc1ccc(C(C)(C)C)cc1,·,-0.4%,·,?,-2.1%,-4.9%
Cc1ccccc1-n1c(SCC(N)=O)nc2sc(-c3ccccc3)cc2c1=O,-5.0%,-1.6%,-12.3%,-7.4%,-6.5%,-3.6%
CCOC(=O)c1cc(S(=O)(=O)Nc2ccccc2)[nH]n1,·,·,·,-4.3%,·,·
CCN1CCN(c2ncnc3c2cnn3-c2cc(Cl)ccc2C)CC1,·,·,·,-0.8%,·,·
COc1ccc(-n2nc(C(=O)NCC(=O)N3CCOCC3)c3ccccc3c2=O)cc1OC,·,-5.5%,·,23.9µM*,-5.1%,-1.1%
SMILES,Luc counter,NPC1 promoter act,SMN2 splice enh,FLuc modulator,ELG1 genotox,Rab9 prom act
COc1ccc(NC(=O)CN(C)C(=O)c2ccc(NS(=O)(=O)c3cccc([N+](=O)[O-])c3)cc2)cc1,·,3.1%,·,23.9µM*,-2.7%,-2.1%
COc1ccc(CCNC(=O)Cc2c(C)c3cc4c(C)coc4cc3oc2=O)cc1OC,·,·,7.8%,-1.4%,·,·
COC(=O)[C@H](Cc1ccccc1)NC(=O)NCc1ccccc1,·,-0.1%,·,-24.7%,-2.8%,0.0%
O=C(O)c1cccc(NC(=O)c2cccc(S(=O)(=O)N3CCc4ccccc43)c2)c1,·,14.3%,·,21.3µM*,5.1%,2.9%
N/C(=N\OC(=O)c1ccc(Cl)cc1)c1ccn[nH]1,·,1.26µM*,·,3.01µM*,2.59µM*,1.58µM*
CC1(C)CO[C@@H](CC(=O)O)CN1,·,·,1.8%,·,·,·
CC(=O)c1cccc(NCc2ccccc2-c2nnc(-c3ccccc3)o2)c1,·,·,11.7%,?,·,·
Cc1sc(N/N=C/c2ccco2)nc1-c1ccccc1,-0.7%,15.9%,-30.1%,9.53µM*,?,29.8%
O=C(CCn1c(=O)sc2ccccc21)Nc1nccs1,-0.5%,30.0%,0.3%,13.5µM*,?,19.6%
O=C(Nc1ccon1)c1ccc(Br)s1,·,12.1%,·,-11.5%,-3.6%,9.3%
COc1ccc(CNC(=O)CN2N=C(c3ccc(Cl)cc3)CCC2=O)cc1,·,·,·,-10.6%,·,·
Cc1nn2c(=O)cc(COC(=O)COc3ccccc3C)nc2s1,·,·,·,3.4%,·,·
CC(C)(C)c1ccc(/C=C/C(=O)Nc2cccnc2)cc1,·,2µM*,·,2.69µM*,2.31µM*,1.12µM*
O=C(OCCc1cc2ccccc2c(=O)o1)c1ccco1,·,0.8%,·,5.36µM*,3.4%,-4.2%
Cc1ccc(C)c(-n2c(N)c(C#N)c3nc4ccccc4nc32)c1,·,·,-0.3%,-3.2%,·,·

# Screening results: PubChem, National Center for Advancing Translational Sciences (NCATS)
